From the supplement of paper PMC8728848
About 410 targets per protein were measured; listed, in parts, are those with the strongest signals and a random draw of the rest.

Assays:
Assay in all cases: glycan array binding signal (z-score within array); higher = stronger binding
Conditions in all cases: glycan notation: IUPAC condensed, linker removed
[1] = molecular target: GlcNAc(b1-3)Gal(b1-4)GlcNAc(b1-3)Gal(b1-4)GlcNAc(b1-3)Gal(b1-4)GlcNAc(b1-2)Man(a1-3)[GlcNAc(b1-3)Gal(b1-4)GlcNAc(b1-3)Gal(b1-4)GlcNAc(b1-3)Gal(b1-4)GlcNAc(b1-2)Man(a1-6)]Man(b1-4)GlcNAc(b1-4)[Fuc(a1-6)]GlcNAc
How it was run: (§1)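 Glycan array binding is given as a within-array Z-score, which can be read as non-binding when negative. The arrays, 3228 of them, came from the Consortium for Functional Glycomics database and were retained only where the protein sequence was available. Z-scores were averaged across arrays of the same protein sequence at different concentrations or buffers and across linkers.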

[2] = molecular target: GlcNAc(b1-3)Gal(b1-4)GlcNAc(b1-3)Gal(b1-4)GlcNAc(b1-3)Gal(b1-4)GlcNAc(b1-3)Gal(b1-4)GlcNAc(b1-2)Man(a1-3)[GlcNAc(b1-3)Gal(b1-4)GlcNAc(b1-3)Gal(b1-4)GlcNAc(b1-3)Gal(b1-4)GlcNAc(b1-3)Gal(b1-4)GlcNAc(b1-2)Man(a1-6)]Man(b1-4)GlcNAc(b1-4)GlcNAc
How it was run: as §1

[3] = molecular target: GlcNAc(b1-3)Gal(b1-4)GlcNAc(b1-3)Gal(b1-4)GlcNAc(b1-3)GalNAc
How it was run: as §1

[4] = molecular target: Man(a1-2)Man(a1-2)Man(a1-6)[Man(a1-3)]Man
How it was run: as §1

Man(a1-2)Man(a1-3)Man = molecular target: Man(a1-2)Man(a1-3)Man
How it was run: as §1

[5] = molecular target: Man(a1-2)Man(a1-3)[Man(a1-2)Man(a1-6)]Man
How it was run: as §1

[6] = molecular target: Man(a1-2)Man(a1-3)[Man(a1-2)Man(a1-6)]Man(a1-6)[Man(a1-2)Man(a1-2)Man(a1-3)]Man
How it was run: as §1

[7] = molecular target: Man(a1-2)Man(a1-3)[Man(a1-2)Man(a1-6)]Man(a1-6)[Man(a1-2)Man(a1-2)Man(a1-3)]Man(b1-4)GlcNAc(b1-4)GlcNAc
How it was run: as §1

[8] = molecular target: Man(a1-2)Man(a1-3)[Man(a1-6)]Man(a1-6)[Man(a1-2)Man(a1-3)]Man(b1-4)GlcNAc(b1-4)GlcNAc
How it was run: as §1

[9] = molecular target: Man(a1-2)Man(a1-6)[Man(a1-3)]Man(a1-6)[Man(a1-2)Man(a1-2)Man(a1-3)]Man
How it was run: as §1

[10] = molecular target: Man(a1-2)Man(a1-6)[Man(a1-3)]Man(a1-6)[Man(a1-2)Man(a1-2)Man(a1-3)]Man(b1-4)GlcNAc(b1-4)GlcNAc
How it was run: as §1

[11] = molecular target: Man(a1-3)[Man(a1-6)]Man(a1-6)[Man(a1-2)Man(a1-3)]Man(b1-4)GlcNAc(b1-4)GlcNAc
How it was run: as §1

[12] = molecular target: Man(a1-3)[Man(a1-6)]Man(b1-4)GlcNAc(b1-4)GlcNAc
How it was run: as §1

[13] = molecular target: Man(a1-3)[Man(a1-6)]Man(b1-4)GlcNAc(b1-4)[Fuc(a1-6)]GlcNAc
How it was run: as §1

[14] = molecular target: Neu5Ac(a2-3)Gal(b1-3)GalNAc6S
How it was run: as §1

[15] = molecular target: Neu5Ac(a2-3)Gal(b1-3)GlcNAc(b1-6)GalNAc
How it was run: as §1

[16] = molecular target: Neu5Ac(a2-3)Gal(b1-3)[GlcNAc(b1-6)]GalNAc
How it was run: as §1

[17] = molecular target: Neu5Ac(a2-3)Gal(b1-3)]Neu5Ac(a2-3)Gal(b1-4)]GlcNAc
How it was run: as §1

[18] = molecular target: Neu5Ac(a2-3)Gal(b1-4)GlcNAc(b1-2)[Neu5Ac(a2-3)Gal(b1-4)GlcNAc(b1-4)]Man(a1-3)[GlcNAc(b1-4)][Neu5Ac(a2-3)Gal(b1-4)GlcNAc(b1-4)Man(a1-6)]Man(b1-4)GlcNAc(b1-4)GlcNAc
How it was run: as §1

[19] = molecular target: Neu5Ac(a2-3)Gal(b1-4)GlcNAc(b1-3)Gal(b1-4)GlcNAc(b1-2)Man(a1-3)[Neu5Ac(a2-3)Gal(b1-4)GlcNAc(b1-3)Gal(b1-4)GlcNAc(b1-2)Man(a1-6)]Man(b1-4)GlcNAc(b1-4)GlcNAc
How it was run: as §1

[20] = molecular target: Neu5Ac(a2-3)[GalNAc(b1-4)]Gal(b1-4)Glc
How it was run: as §1

[21] = molecular target: Neu5Ac(a2-3)[GalNAc(b1-4)]Gal(b1-4)GlcNAc
How it was run: as §1

[22] = molecular target: Neu5Ac(a2-6)Gal(b1-4)GlcNAc(b1-2)Man(a1-6)[Man(a1-3)]Man(b1-4)GlcNAc(b1-4)GlcNAc
How it was run: as §1

[23] = molecular target: Neu5Ac(a2-6)Gal(b1-4)GlcNAc(b1-3)Gal(b1-4)GlcNAc
How it was run: as §1

[24] = molecular target: Neu5Ac(a2-6)Gal(b1-4)GlcNAc(b1-3)Gal(b1-4)GlcNAc(b1-3)GalNAc
How it was run: as §1

[25] = molecular target: Neu5Ac(a2-6)Gal(b1-4)GlcNAc(b1-3)Gal(b1-4)GlcNAc(b1-3)[Neu5Ac(a2-6)Gal(b1-4)GlcNAc(b1-3)Gal(b1-4)GlcNAc(b1-6)]GalNAc
How it was run: as §1

Neu5Ac(a2-6)GalNAc = molecular target: Neu5Ac(a2-6)GalNAc
How it was run: as §1

[26] = molecular target: Neu5Ac(a2-6)GalNAc(b1-4)GlcNAc
How it was run: as §1

[27] = molecular target: Neu5Ac(a2-8)Neu5Ac(a2-3)Gal(b1-3)GalNAc(b1-4)[Neu5Ac(a2-3)]Gal(b1-4)Glc
How it was run: as §1

[28] = molecular target: Neu5Ac(a2-8)Neu5Ac(a2-8)Neu5Ac(a2-3)Gal(b1-4)Glc
How it was run: as §1

Neu5Gc(a2-3)Gal(b1-4)Glc = molecular target: Neu5Gc(a2-3)Gal(b1-4)Glc
How it was run: as §1

B1: Banana lectin (Musa acuminata) (protein)
chain: MNGAIKVGAWGGNGGSAFDMGPAYRIISVKIFSGDVVDGVDVTFTYYGKTETRHYGGSGGTPHEIVLQEGEYLVGMAGEVANYHGAVVLGKLGFSTNKKAYGPFGNTGGTPFSLPIAAGKISGFFGRGGKFLDAIGVYLEPLEHHHHHH
glycan array binding signal (z-score) [1]: -0.122 | glycan array binding signal (z-score) [2]: -0.165 | glycan array binding signal (z-score) [3]: -0.184 | glycan array binding signal (z-score) [4]: 6.19 | glycan array binding signal (z-score) (Man(a1-2)Man(a1-3)Man): 2.25 | glycan array binding signal (z-score) [5]: 4.51 | glycan array binding signal (z-score) [6]: 5.96 | glycan array binding signal (z-score) [7]: 2.62 | glycan array binding signal (z-score) [8]: 8.11 | glycan array binding signal (z-score) [9]: 3.34 | glycan array binding signal (z-score) [10]: 6.29 | glycan array binding signal (z-score) [11]: 13.1 | glycan array binding signal (z-score) [12]: 4.01 | glycan array binding signal (z-score) [13]: 2.88 | glycan array binding signal (z-score) [14]: -0.237 | glycan array binding signal (z-score) [15]: -0.288 | glycan array binding signal (z-score) [16]: -0.214 | glycan array binding signal (z-score) [17]: -0.223 | glycan array binding signal (z-score) [18]: -0.225 | glycan array binding signal (z-score) [19]: -0.167 | glycan array binding signal (z-score) [20]: -0.132 | glycan array binding signal (z-score) [21]: -0.169 | glycan array binding signal (z-score) [22]: 3.56 | glycan array binding signal (z-score) [23]: -0.226 | glycan array binding signal (z-score) [24]: -0.223 | glycan array binding signal (z-score) [25]: -0.161 | glycan array binding signal (z-score) (Neu5Ac(a2-6)GalNAc): -0.204 | glycan array binding signal (z-score) [26]: -0.221 | glycan array binding signal (z-score) [27]: -0.192 | glycan array binding signal (z-score) [28]: -0.139 | glycan array binding signal (z-score) (Neu5Gc(a2-3)Gal(b1-4)Glc): -0.209
